This is a sample that favours compounds with a hit; in the whole collection about 6.7% have one here.
MCF10A rereplic – A quantitative high throughput screen for small molecules that induce DNA re-replication in MCF 10a normal breast cells; MCF 10A DNA re-replication, Hoechst nuclear intensity, 48 h; Potency, µM (highest dose often 46.1 µM), hits mostly activators; 350,000 compounds, 2.9% hits; further: nearly all actives have a fitted effect of over 50% in size
KB-V1 cytotox – qHTS assay for MDR1-selective chemotherapeutics: Primary screen using the drug-selected MDR subline cells KB-V1; KB-V1 MDR cells viability, CellTiter-Glo, 72 h; Potency, µM (top dose mostly 46.1 µM), most hits filed as cytotoxic; 400,000 compounds, 3.4% hits; AID 1347076, 2019; further: nearly all actives have a fitted effect of over 60% in size
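KB-V1 MDR subline cells in DMEM (phenol-red free, 10% FBS) exposed to compounds in qHTS concentration series for 72 h at 37 degrees C. Viability read by CellTiter-Glo luminescence; concentration-effect curves fitted after normalization and correction.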
PINK1 expr mod – A Quantitative High throughput Screen to Identify Chemical Modulators of PINK1 Expression; 410,000 compounds, 0.2% hits; Potency, µM (titrated, usually from 76.6 µM), most hits filed as activators; PINK1 immunofluorescence, high-content cytometry, 24 h; active means well fitted activation curve with a large enough effect; inconclusive means small, poorly fitted or top-dose-only effect; cell line not stated here; further: nearly all actives have a fitted effect of over 65% in size
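Stable cell line treated 24 h with compounds at 5 concentrations (CCCP controls), then fixed and immunostained for PINK1 plus nuclear and cell stains; PINK1 immunofluorescence quantified by laser-scanning microplate cytometry.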
SW480 rereplic – A quantitative high throughput screen for small molecules that induce DNA re-replication in SW480 colon adenocarcinoma cells. SW480 DNA re-replication, Hoechst DNA content imaging, 48 h. 340,000 compounds, 1.8% hits. Potency, µM (doses to about 46.1 µM), actives largely listed as activators. AID 624297, 2012; further: nearly all actives have a fitted effect of over 55% in size
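Image-based read-out: total Hoechst fluorescence of nuclei (405 nm excitation, 500-530 nm emission), with hits raising the fraction of high-intensity nuclei. SW480 colon cells incubated 48 hr with compounds at 37 C.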
KB-3-1 cytotox – qHTS assay for MDR1-selective chemotherapeutics: Primary screen using the parental adenocarcinoma cell KB-3-1; KB-3-1 viability, CellTiter-Glo ATP luminescence, 72 h; Potency, µM (highest dose often 46.1 µM), actives largely listed as cytotoxic; 400,000 compounds, 1.4% hits; AID 1347075, 2019; further: nearly all actives have a fitted effect of over 60% in size
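Using CellTiter-Glo luminescence, growth of non-resistant KB-3-1 adenocarcinoma cells is assessed 72 h after pin-tool compound addition at 37 °C. Normalized responses across the concentration series yield fitted curves.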
Of the large screens only hits and unclear results are named; the others gave an inactive call; ! = not confirmed by another sample. Unless noted, the call rests on the fitted dose curve; in most records, active means well fitted curve in the direction sought with a large enough effect; inconclusive means small, poorly fitted or top-dose-only effect, or another doubt; inactive means no such curve, though single readings can be large; an effect the other way counts as inactive or inconclusive.

COc1c(C(=O)Nc2ccc(CN3CCOCC3)cc2)cc2ccccc2c1Br	MCF10A rereplic inconclusive, KB-V1 cytotox inconclusive, SW480 rereplic inconclusive
COc1ccc(/C=N/NC(=O)c2cccnc2)cc1COc1ccc([N+](=O)[O-])c(C)c1	MCF10A rereplic 2.1µM, KB-V1 cytotox inconclusive, SW480 rereplic 12µM, KB-3-1 cytotox 6.5µM
CCCCCCc1nnc(NC(=O)OCC)s1	KB-V1 cytotox 16µM
O=C(Cn1nc(-c2ccc(Cl)cc2)ccc1=O)NCCc1ccccc1	none (no result: MCF10A rereplic, SW480 rereplic)
COc1ccccc1-c1ccc(/C=C2/C=C(C)OC2=O)o1	MCF10A rereplic 20.6µM, SW480 rereplic inconclusive
Cc1cc(C)n2nc(/C(C#N)=C/c3ccccn3)c(C#N)c2n1	MCF10A rereplic 6.5µM, SW480 rereplic 3.3µM
CNc1snc(C)c1C(=O)OCC(=O)Nc1ccc(C)cc1F	MCF10A rereplic inconclusive, KB-V1 cytotox 12µM
Cc1cc(C)n2nc(SCC(=O)Nc3ccc(F)cc3[N+](=O)[O-])nc2n1	KB-V1 cytotox 20.6µM
Cc1csc(-c2nc3ccccc3n2C(C)c2nc3ccccc3[nH]2)c1 (centres undefined)	none (no result: MCF10A rereplic, PINK1 expr mod, SW480 rereplic)
CN1CCN(C(=O)c2ccc3c(c2)NC(=O)/C(=C/c2ccccc2)S3)CC1	MCF10A rereplic inconclusive, SW480 rereplic inconclusive, KB-3-1 cytotox inconclusive
Cc1ccc(C)c(NC(=O)c2cc(S(=O)(=O)NCCC3=CCCCC3)ccc2F)c1	none (no result: MCF10A rereplic, KB-V1 cytotox, SW480 rereplic, KB-3-1 cytotox)
Cc1ccccc1OCCN1C(=O)NC2(CCc3ccccc32)C1=O (centres undefined)	KB-V1 cytotox 23µM
COc1cc(C(=O)NC2CCCC2)c(Br)c(OC)c1OC	none
CC(=O)Nc1ccc(-c2ccnc3c2CC(C)(C(=O)Nc2cccc(C(C)=O)c2)O3)cc1 (centres undefined)	none (no result: MCF10A rereplic, SW480 rereplic)
Cc1cccc(NC(=O)c2ccc(NCC3CCCO3)c([N+](=O)[O-])c2)c1 (centres undefined)	KB-V1 cytotox 4.1µM, PINK1 expr mod inconclusive
COc1ccc2c(c1)c(C(=O)CN(C)C)c(C)n2C	KB-3-1 cytotox inconclusive (no result: MCF10A rereplic, SW480 rereplic)
O=C(Nc1cccc(Cl)c1)N(Cc1nc2ccccc2c(=O)[nH]1)Cc1cccs1	KB-V1 cytotox 16µM, PINK1 expr mod inconclusive
CN1CCC(OC(=O)Cc2ccc(Cl)cc2)CC1	KB-V1 cytotox inconclusive, SW480 rereplic 14.6µM
COc1ccc(/C=C2\Cc3ccccc3C2=O)cc1OC	none
CC(C)CCNC(=O)c1ccc2c(c1)ncn2C1CCCCC1	KB-V1 cytotox 13µM
C#CCOCCOCCOCCNc1nc(N2CCOCC2)nc(N2CCN(C(=O)CCCCCCCCCCNC(=O)[C@@H]([C@H](C)CC)n3cc(CCCCCN)nn3)CC2)n1	MCF10A rereplic 12µM, SW480 rereplic inconclusive
Cc1ccccc1-c1nc(SCC(=O)NCc2ccc(F)cc2)c2c(=O)n(C)c(=O)n(C)c2n1	none (no result: MCF10A rereplic, SW480 rereplic)
CCOc1ccc2[nH]c(C(=O)N/N=C/c3ccc(OC)cc3)cc2c1	MCF10A rereplic inconclusive, KB-V1 cytotox inconclusive, SW480 rereplic 1.2µM, KB-3-1 cytotox 1.5µM
COc1ccc(-c2ccc(SC)nn2)cc1	KB-V1 cytotox 9.2µM, KB-3-1 cytotox 8.2µM
COc1ccc(C2C(=O)N(C3CCCCC3)CC(=O)N2C2CCCC2)cc1 (centres undefined)	KB-V1 cytotox 2.59µM
COc1ccc(OC)c(C2CC(c3ccccc3)=NN2C(=S)Nc2ccccc2)c1 (centres undefined)	MCF10A rereplic 4.1µM, SW480 rereplic 4.6µM
CC(=O)Nc1ccc(S(=O)(=O)Nc2nc3ccc(C)cc3s2)cc1	none
Cc1ccc(S(=O)(=O)Nc2ccccc2-c2ccccc2NS(=O)(=O)c2ccc(C)cc2)cc1	MCF10A rereplic inconclusive, KB-V1 cytotox inconclusive, PINK1 expr mod inconclusive, KB-3-1 cytotox inconclusive
O=S(=O)(Nc1cccc2c1CCCC2)c1ccc(Cl)cc1	MCF10A rereplic 16.4µM, KB-V1 cytotox inconclusive, KB-3-1 cytotox inconclusive
COc1ccc(OC)c(CN2CCCC(n3cc(C(=O)N4CCCCC4)nn3)C2)c1 (centres undefined)	none (no result: MCF10A rereplic, KB-V1 cytotox, SW480 rereplic, KB-3-1 cytotox)
O=C(CSc1ncn(-c2ccccc2)n1)Nc1nc2ccccc2s1	MCF10A rereplic inconclusive, KB-V1 cytotox 18µM
COc1ccc(-c2csc(NC(=O)CSC(C)C(=O)Nc3cc(C)on3)n2)cc1OC (centres undefined)	none
CCCc1nc2ccccc2n1Cc1ccccc1OC	KB-V1 cytotox 14.6µM, KB-3-1 cytotox inconclusive
Cc1ccc(CSCC(=O)Nc2cc(S(=O)(=O)N3CCOCC3)ccc2OCC(F)(F)F)cc1	KB-V1 cytotox 14.6µM, KB-3-1 cytotox inconclusive
Cc1cc(N2CCN(C(c3ccnc4ccccc34)c3nnnn3-c3c(C)cccc3C)CC2)c2ccccc2n1 (centres undefined)	KB-V1 cytotox inconclusive (no result: MCF10A rereplic, SW480 rereplic)
Cc1cccc(NC(=O)c2cccc(N3CCCS3(=O)=O)c2)c1	none (no result: MCF10A rereplic, SW480 rereplic)
COc1cc([N+](=O)[O-])ccc1NC(=O)COC(=O)c1c[nH]c(=O)[nH]c1=O	none
CCOC1CCCc2oc(-c3ccc(N(C)C)cc3)c(C(=O)OC)c21 (centres undefined)	KB-V1 cytotox 8.2µM, KB-3-1 cytotox inconclusive (no result: MCF10A rereplic, SW480 rereplic)
CCc1ccc2oc(-c3ccc(OC)cc3)cc(=Nc3c(C)n(C)n(-c4ccccc4)c3=O)c2c1	MCF10A rereplic inconclusive, KB-V1 cytotox 9.2µM, PINK1 expr mod inconclusive, KB-3-1 cytotox inconclusive
NC(N)=Nc1nc(-c2ccccc2)c2cc(F)ccc2n1	MCF10A rereplic inconclusive, KB-3-1 cytotox 23.1µM
CCOC(=O)CN1C(c2ccc(O)cc2)Nc2ccc(Br)cc2C1c1ccccc1 (centres undefined)	MCF10A rereplic 18µM, KB-V1 cytotox inconclusive, SW480 rereplic inconclusive, KB-3-1 cytotox inconclusive
CCCCC(=O)NC(=S)NNC(=O)c1ccc(OC)cc1	KB-V1 cytotox inconclusive, KB-3-1 cytotox 23.1µM
CCCc1cc(N2CCCC(C(=O)Nc3cc(Cl)ccc3OC)C2)n2ncnc2n1 (centres undefined)	KB-V1 cytotox 13µM
COCc1c(C(=O)N2CCN(C)CC2)cnn1-c1ncc2c(n1)-c1ccccc1CCC2	none (no result: MCF10A rereplic, KB-V1 cytotox, SW480 rereplic, KB-3-1 cytotox)
O=C(O)c1cccc(-c2ccc(/C=N/Nc3ccc([N+](=O)[O-])cc3)o2)c1	MCF10A rereplic 18.4µM, SW480 rereplic inconclusive
COc1ccccc1NS(=O)(=O)c1ccc(NC(=O)Cc2cccs2)cc1	KB-V1 cytotox 21µM
CCCCN1C(=O)C(=O)N(CC(=O)Nc2ccccc2C(=O)OCC)C1=O	KB-3-1 cytotox inconclusive
COc1ccc(C(=O)c2oc3ccccc3c2NC(=O)COc2ccccc2)cc1	none (no result: MCF10A rereplic, KB-V1 cytotox, SW480 rereplic, KB-3-1 cytotox)
COc1ccc(CNC(=O)c2sc3nc4c(c(C(F)(F)F)c3c2N)CCC4)cc1OC	MCF10A rereplic inconclusive
O=C(NNC(=O)c1cc(S(=O)(=O)N2CCOCC2)c(Cl)cc1Cl)c1ccccc1F	MCF10A rereplic inconclusive, KB-3-1 cytotox inconclusive
